# The list is not random: actives were taken first. Their share in the collection is about 4.2%.
# tim23-1 inh = inhibits growth of tim23-1 mutant yeast | S. cerevisiae tim23-1 growth, BacTiter-Glo luminescence, 24 h | inhibition, % at 20 µM | 330,000 compounds, 1.3% hits;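 active means growth inhibition of the mutant yeast at or above 50%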;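 further: temperature-sensitive mutant grown at 25 °C; plate controls were DMSO-treated mutant yeast for no effect and medium wells lacking yeast for full effect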
# tim10-1 inh = growth inhibitors of tim10-1 mutant yeast; S. cerevisiae tim10-1 ts strain growth, BacTiter-Glo, 24 h; inhibition, % at 20 µM; 330,000 compounds, 2.2% hits; AID 463190;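 active means inhibition of at least 40%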;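 further: mutant grown at 25 °C; 0% = DMSO wells with yeast and 100% = wells holding no yeast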
# V-ATPase pHluor = alters yeast V-ATPase proton transport; S. cerevisiae, pHLuorin cytosolic pH fluorescence; response, % at 10 µM; 350,000 compounds, 0.37% hits; AID 504577; in the data active means response mostly above about 7.3%, no sharp cut-off; inactive means mostly below about 5.4%; further: actives read high
# NLRP3 yeast inh = inhibitors of NALP3 inflammasome in yeast. Yeast reconstituted NLRP3/ASC/caspase-1, beta-gal luminescence, 24 h. inhibition, % at 10 µM. 330,000 compounds, 0.39% hits. AID 2825;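 active means inhibition of 50% or more; inactive means inhibition below 50%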;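 further: plate controls were induced DMSO wells for no effect and uninduced yeast grown without galactose for full effect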
# TIM10 inh = TIM10 yeast growth inhibition. 330,000 compounds, 1.4% hits. S. cerevisiae TIM10 strain growth, BacTiter-Glo luminescence, 24 h. inhibition, % at 10 µM. AID 463195;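 active means inhibition of 40% or more at the single tested concentration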;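 further: wild-type TIM10 isogenic control strain grown at permissive 25 °C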
# NALP1 yeast inh = NALP1 inhibition; S. cerevisiae NALP1/ASC/caspase-1 growth, X-gal OD620, 72 h; inhibition, % at 10 µM; 280,000 compounds, 0.61% hits; AID 2071; in the data active means inhibition mostly above about 24%, no sharp cut-off; inactive means mostly below about 32%
# tim10-1 confirm = tim10-1 yeast growth inhibition, confirmed | shares compounds with tim10-1 inh | 7,400 compounds, 56% hits | S. cerevisiae tim10-1 ts strain growth, BacTiter-Glo, 24 h | inhibition, % at 20 µM;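 active means inhibition of yeast growth at or above a set limit in either of two repeat tests at 20 µM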;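 further: tim10-1 mutant grown at permissive 25 °C to find synthetic lethal compounds; 0% = DMSO yeast wells and 100% = medium wells without yeast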
# TIM10 conf = TIM10 yeast growth inhibition, confirmed | shares compounds with TIM10 inh | S. cerevisiae tim10 strain growth, BacTiter-Glo luminescence, 24 h | inhibition, % at 10 µM | 4,600 compounds, 63% hits;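 active means inhibition of yeast growth at or above a set limit in either of two replicates at 10 µM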;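 further: this counterscreen used the strain with wild-type TIM10; 0% = yeast with DMSO and 100% = medium wells lacking yeast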
# tim23-1 conf = tim23-1 yeast growth inhibition, confirmed; 4,400 compounds, 83% hits; S. cerevisiae tim23-1 growth, BacTiter-Glo luminescence, 24 h; AID 463218; inhibition, % at 20 µM; shares compounds with tim23-1 inh;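 active means inhibition above about 39% in either of two replicate wells at 20 µM, limit read from the data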;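 further: temperature-sensitive tim23-1 mutant grown at 25 °C; 0% = DMSO wells with yeast and 100% = medium wells without yeast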
# * marks the source's active call; other numbers are inactive results; / = not tested or not shown.
SMILES,tim23-1 inh,tim10-1 inh,V-ATPase pHluor,NLRP3 yeast inh,TIM10 inh,NALP1 yeast inh,tim10-1 confirm,TIM10 conf,tim23-1 conf
Cc1ccc(C(=O)OCC(=O)N(C)c2ccccc2)c(C)c1,52*,57*,1,13,18,-6,50*,/,46*
CS(=O)(=O)c1ccc(NC(=O)c2ccc3c(c2)S(=O)(=O)N=C2CCCCCN23)cc1,5,-7,-4,17,3,/,/,/,/
CCOC(=O)C1CCN(C(=O)c2sc3nc(C)nc(N4CCC(C)CC4)c3c2C)CC1,33,19,-2,12,27,15,/,/,/
Cc1nc2c(-c3ccc(F)cc3)cnn2c(N)c1-c1ccccc1,74*,46*,-2,4,45*,17,35*,52*,42*
N#C/C(=C\c1cccc(Oc2ccccc2)c1)C(=O)N1CCOCC1,80*,81*,0,30,82*,9,80*,78*,76*
OCCC1CN(Cc2cccc3c2OCO3)CCN1C1CCCC1 (centres undefined),7,2,5,11,-1,6,/,/,/
CCOC(=O)C1CSc2[nH]c(=O)sc2C1c1ccccc1 (centres undefined),37,40,0,10,21,-11,16,/,/
CC(C)(C)c1ccc(-c2cc(N)n[nH]2)cc1,1,12,1,18,13,26,/,/,/
COc1ccc2cc3cc(C(=O)NCCN4CCN(Cc5ccccc5)CC4)oc3nc2c1,39,57*,-3,15,75*,13,58*,-21,/
COc1cc2cc(CCCOC(=O)c3ccc(C#N)cc3)oc(=O)c2cc1OC,40,21,0,6,13,/,/,/,/
Cc1ccc2cccc(NC(=S)NC(=O)c3ccn(C)n3)c2n1,45,41*,-4,29,48*,-2,27,45*,/
c1ccc(Nc2nc(-c3ccccc3)nc3ccccc23)cc1,65*,47*,2,30,27,10,26,/,49*
c1ccc(-c2nc(NC3CCCC3)c3ccccc3n2)cc1,53*,46*,-2,28,41*,6,36*,17,68*
Cc1ccc(C(=O)Sc2cccccc2=O)cc1,89*,74*,7,15,73*,6,77*,89*,-28
O=C(CNS(=O)(=O)c1ccccc1F)NNC(=O)c1ccc(Br)cc1,-3,0,-1,-1,0,/,/,/,/
CN1CCN(S(=O)(=O)c2ccc(C(F)(F)F)cc2)C(c2ccccc2)C1 (centres undefined),31,21,-5,25,14,/,/,/,/
O=C1C2C(c3ccccc3)C=CC(c3ccccc3)C2C(=O)N1c1ccncc1 (centres undefined),53*,41*,-4,19,14,-9,36*,/,49*
Cc1cc(C)c2c(N)c(S(=O)c3ccc(C(C)(C)C)cc3)sc2n1 (centres undefined),60*,63*,0,8,35,15,44*,/,62*
Cc1cc2oc(C(=O)N(Cc3ccc(N(C)C)cc3)CC3CCCO3)c(C)c2cc1C (centres undefined),33,25,2,4,27,13,/,/,/
COc1ccccc1C(CNC(=O)C(CCSC)NS(=O)(=O)c1ccccc1F)N1CCCC1 (centres undefined),11,1,-4,17,1,/,/,/,/
CC1CCCC(C)N1C(=O)c1cccc2c1-c1ccccc1/C2=N/O (centres undefined),50*,42*,-2,14,26,0,39*,/,44*
S=c1[nH]nc(C2CCCCC2)n1/N=C/C=C/c1ccccc1,57*,54*,/,24,39,13,31,/,37
O=C(Nc1ccc(Nc2ccccc2)cc1)c1ccc(Cl)c([N+](=O)[O-])c1,73*,46*,-1,24,23,14,28,/,57*
CCCOc1ccc(C(=O)N/N=C/c2c[nH]c3ccc(Br)cc23)cc1,55*,43*,2,18,18,5,37*,/,54*
C/C(=N\N(C)C)C1=C(O)c2ccccc2C1=O,22,8,-2,2,5,54,/,/,/
SMILES,tim23-1 inh,tim10-1 inh,V-ATPase pHluor,NLRP3 yeast inh,TIM10 inh,NALP1 yeast inh,tim10-1 confirm,TIM10 conf,tim23-1 conf
Cc1nn(C)c(C(=O)Sc2cccc(Cl)c2)c1[N+](=O)[O-],61*,47*,-2,-5,32,/,65*,/,84*
O=C(NCCc1cccnc1)c1cc(COc2ccc(F)cc2F)on1,19,17,-7,16,6,15,/,/,/
O=c1oc2ccccc2nc1/C=C(O)/C=C/c1ccc(F)cc1,64*,41*,1,5,56*,54,59*,58*,-13
Oc1ccc2ccccc2c1/C=N/Nc1ccccc1,35,13,-3,1,19,36,/,/,/
Cc1cccc(-n2cc(-c3ccccc3)[nH]c2=S)c1,51*,46*,2,10,20,6,18,/,49*
CN(Cc1cccc2cnccc12)C(=O)c1cc(COc2ccc(F)cc2F)on1,35,11,-2,37,-12,30,/,/,/
Cc1ccc(CSc2ncnc3c2cnn3-c2ccccc2)cc1,-8,-6,-1,-27,-24,24,/,/,/
CC(C)Nc1nnc(Sc2ccc(Cl)cc2[N+](=O)[O-])s1,48,79*,-3,29,69*,8,72*,8,/
Cc1oncc1C(=O)N1CCCC(CO)(Cc2ccc(F)cc2F)C1 (centres undefined),9,14,0,7,1,15,/,/,/
CC(C)c1ccc(S(=O)(=O)/N=C2\C=C(NS(=O)(=O)c3ccccc3)C(=O)c3ccccc32)cc1,/,/,0,/,/,28,/,/,/
O=C(c1ccc2c(c1)OCCO2)C1CCN(S(=O)(=O)c2ccc(F)cc2)CC1,57*,43*,11,19,50*,4,42*,40*,47*
COc1ccc(N2CCCC2)c(NC(=O)c2ccc([N+](=O)[O-])o2)c1,68*,62*,-3,11,71*,5,51*,80*,43*
COc1ccc(N2CCN(C(=O)c3cc(=O)c4cc(C)c(C)cc4o3)CC2)cc1,20,4,-9,5,25,4,/,/,/
Cc1noc2ncnc(Sc3ccc(Br)cc3)c12,65*,54*,-2,46,36,-3,74*,/,68*
O=C(c1cccc(F)c1)N1CCN(c2cccc(C(F)(F)F)c2)CC1,29,32,4,-51,20,-10,/,/,/

# High-throughput results as filed in PubChem BioAssay.
